# LMP1 NFkB inh – EBV LMP1-driven NF-kappaB luciferase reporter inhibitors, primary screen, cell-based, luminescence, single point | inhibition, % at 12.5 µM | 350,000 compounds, 0.69% hits | LMP1-induced NF-kappaB luciferase reporter cells; in the data active = inhibition above about 41%;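 note: 0% = neutral control wells and 100% = reference inhibitor control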
# TWEAK Fn14 block – inhibitors of TWEAK-Fn14 signaling, primary screen, luciferase reporter cells, uHTS. 360,000 compounds, 2% hits. inhibition, % at 10 µM. TWEAK-stimulated Fn14 reporter cells, luciferase luminescence, 8 h; in the data active = inhibition above about 50%
# TROY NFkB inh – inhibitors of TROY-driven NF-kB signaling, primary screen, Q293 LMP1-TROYcd cells, NF-kB luciferase, uHTS; inhibition, % at 10 µM; AID 1347056, 2019; 360,000 compounds, 0.98% hits; Q293 LMP1-TROYcd NF-kB luciferase reporter, 4 h;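 active = compounds whose plate-normalised and pattern-corrected inhibition of the luciferase reporter signal at the single screening dose is 50% or more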
# HSF1 inh – HSF1 inhibitors in luciferase reporter cells, primary screen, cell-based, NIH3T3, luminescence. NIH3T3-HGL HSE-luciferase, MG132-induced, luminescence 8 h; active compounds read low. activity change, negative = inhibition, % at 7.5 µM (by protocol). 300,000 compounds, 0.77% hits. AID 2098, 2009;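 active = more than half of replicate wells show activity change below -50%, luminescence cut by over half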;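 note: luciferase reports HSF-1 transcriptional activity via heat shock element; 0% = median of DMSO wells and -100% = zero luminescence signal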
# HSP90 inh – HSP90 inhibitors, primary screen, cell lysate, luminescence; Heat shock protein HSP 90 (rabbit reticulocyte lysate; luciferase refolding); Rabbit reticulocyte lysate, luciferase refolding luminescence, 3 h; inhibition, % at 5.6 µM; 290,000 compounds, 0.91% hits;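 active = inhibition above the screen-wide mean plus 3 SD, computed separately per campaign, cut at about 16% in these data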;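 note: 0% = DMSO wells and 100% = 60 µM geldanamycin wells; inhibitors lower the luminescence because luciferase stays unfolded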
# HSF-1 act – HSF-1 activators, primary screen, NIH3T3-HGL cells, MG132 stress, luminescence, single point; AID 504408, 2011; NIH3T3-HGL HSF-1 luciferase reporter, 8 h; 100% = twice DMSO control signal; 300,000 compounds, 1.7% hits; activation, % at 9 µM;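 active = mean replicate activation of at least 50% with a set share of replicates each reaching 50%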;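 note: 0% = median of the neutral control wells and 100% = twice that signal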
# * = called active by the depositor; x = no result shown. Most compounds without a hit are left out; they make up all but 4.7% or so of the library.
SMILES,LMP1 NFkB inh,TWEAK Fn14 block,TROY NFkB inh,HSF1 inh,HSP90 inh,HSF-1 act
COc1ccccc1CN(Cc1nc2ccccc2c(=O)[nH]1)S(=O)(=O)c1ccc2ccccc2c1,10,55*,47,12,5,-3
CC(C)Nc1nc(NCc2ccccc2)c2sccc2n1,x,3,57*,x,x,x
C[C@H](CO)N1C[C@H](C)[C@@H](CN(C)Cc2ccc(C(=O)O)cc2)Oc2ncc(-c3ccc(C(=O)N(C)C)cc3)cc2C1=O,-2,3,-3,x,x,x
Nc1nc2ccccc2cc1-c1cccs1,-13,-29,-79,10,-2,53*
Cc1ccc(-n2nnc(-c3cnc4ccccc4c3)n2)cc1,7,63*,18,10,7,-1
CCCCn1nnnc1C1(C)CCC(=O)N1Cc1cccc(F)c1 (stereo not given),x,7,0,x,x,x
COc1cc(CNC(=O)c2cc(-c3ccc(OC)cc3C)n[nH]2)cc(OC)c1,x,-20,-9,x,x,x
COc1cccc(-c2cc3nc(NCCN4CCCC4)n(C)c(=O)c3s2)c1,x,-27,-41,x,x,x
N/C(=N\OC(=O)c1ccc(Cl)cc1)c1[nH]ncc1Br,-25,65*,18,-9,4,1
Nc1nc(Nc2cccc3ccccc23)nc(C2CCCC2=O)n1 (stereo not given),x,x,x,7,-4,53*
Cc1ccc(C(=O)NC(=C(Cl)Cl)S(=O)(=O)c2ccccc2)cc1,-129,84*,-27,52,1,113*
C(=N\Nc1nc2ccccc2[nH]1)/c1ccc2c(c1)OCCO2,-1,49,28,49,5,71*
Cn1c(N2CCN(c3ccccn3)CC2)nc2c1c(=O)n(Cc1ccc(Cl)cc1)c(=O)n2C,14,52*,54*,12,7,5
CCOC(=O)Cn1c(=O)oc2cc(S(=O)(=O)NCCC(C)C)ccc21,3,-10,-7,-70*,-2,-75
CC1(C)N=C(N)N=C(N)N1c1ccc(CCCCc2ccccc2)cc1,54*,40,21,x,x,x
NC(=O)c1ccc(NC(=O)C#Cc2ccccc2)cc1,27,89*,-5,51,0,61*
Nc1ncc([N+](=O)[O-])c(Oc2ccccc2F)n1,12,26,16,2,2,-12
OC(c1cc(F)cc(Cl)c1)c1ncc(-c2ccc3ccccc3c2)[nH]1 (stereo not given),x,-17,8,x,x,x
CC(=O)c1cccc(NC(=O)c2ccc(OC3CSC3)cc2)c1,-11,-20,-43,4,4,10
O=C(NNC(=S)Nc1ccc(Cl)cc1)c1ccccc1OC(F)F,12,-21,9,19,-2,59*
CN(C)c1ncnc2c1ncn2C1OC(CO)C(O)C1O (stereo not given),36,-1,-77,-31,2,-30
O=C(NCc1ccco1)C1CCN(C(=O)c2ccc(Cl)cc2)CC1,2,-3,-12,x,x,x
Cc1ccc2c(C)c(C(=O)Nc3cccnc3)oc2c1,-26,4,-65,24,2,19
O=S1(=O)N[C@@H](Cc2ccccc2)COc2cccc(N3CCC[C@H]3CO)c21,x,-3,10,x,x,x
Cc1ccc(-c2cnc(C(O)c3ccc(Cl)c(Cl)c3)[nH]2)cc1 (stereo not given),x,-26,-14,x,x,x
O=C(Cc1ccccc1)Nc1cccc(N2C(=O)C=CC2=O)c1,-8,-6,0,-62*,-5,-70
COc1cccc(/C=C2\SC(=S)N(CCCC(=O)N3CCCCC3)C2=O)c1,3,-2,-6,23,2,55*

# Source: PubChem (several laboratories)
